Columns and labels:
Conditions in all cases: concentration: 1 μM, replicates: in singlicate; n = 1
RIPK1 = tested on: RIPK1
RIPK2 = tested on: RIPK2
RIPK4 = tested on: RIPK4
RIPK5 = tested on: RIPK5
ROCK2 = tested on: ROCK2
ROS1 = tested on: ROS1
[1] = tested on: RPS6KA4(Kin.Dom.1-N-terminal)
[2] = tested on: RPS6KA4(Kin.Dom.2-C-terminal)
[3] = tested on: RPS6KA5(Kin.Dom.1-N-terminal)
[4] = tested on: RPS6KA5(Kin.Dom.2-C-terminal)
[5] = tested on: T1, RSK1(Kin.Dom.1-N-terminal)
T1 construct: gene RPS6KA1

[6] = tested on: T2, RSK1(Kin.Dom.2-C-terminal)
T2 construct: gene RPS6KA1

[7] = tested on: T3, RSK2(Kin.Dom.1-N-terminal)
T3 construct: gene RPS6KA3

[8] = tested on: T4, RSK2(Kin.Dom.2-C-terminal)
T4 construct: gene RPS6KA3

[9] = tested on: T5, RSK3(Kin.Dom.1-N-terminal)
T5 construct: gene RPS6KA2

[10] = tested on: T6, RSK3(Kin.Dom.2-C-terminal)
T6 construct: gene RPS6KA2

[11] = tested on: T7, RSK4(Kin.Dom.1-N-terminal)
T7 construct: gene RPS6KA6

[12] = tested on: T8, RSK4(Kin.Dom.2-C-terminal)
T8 construct: gene RPS6KA6

S6K1 = tested on: S6K1
ROCK1 = tested on: ROCK1
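Further: KINOMEscan kinase panel screen.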

| Compound | %Inh (RIPK1) [%] | %Inh (RIPK2) [%] | %Inh (RIPK4) [%] | %Inh (RIPK5) [%] | %Inh (ROCK2) [%] | %Inh (ROS1) [%] | %Inh [1] [%] | %Inh [2] [%] | %Inh [3] [%] | %Inh [4] [%] | %Inh [5] [%] | %Inh [6] [%] | %Inh [7] [%] | %Inh [8] [%] | %Inh [9] [%] | %Inh [10] [%] | %Inh [11] [%] | %Inh [12] [%] | %Inh (S6K1) [%] | %Inh (ROCK1) [%] |
| --- | --- | --- | --- | --- | --- | --- | --- | --- | --- | --- | --- | --- | --- | --- | --- | --- | --- | --- | --- | --- |
| Nc1nc(-c2ccc3c(N)n[nH]c3c2)cc(N2CCC[C@@H](C(=O)Nc3ccccc3)C2)n1.O=C(O)C(F)(F)F.O=C(O)C(F)(F)F [GSK2288359] | 10 | 5 | 13 | 3 | 61 | 0 | 0 | 0 | 0 | 6 | 20 | 13 | 0 | 0 | 7 | 0 | 0 | 5 | 0 | – |
| COc1ccc(-c2oc3ncnc(N)c3c2-c2ccc(OC)cc2)cc1 [SB-589132] | 2 | 28 | 1 | 0 | 0 | 0 | 0 | 0 | 0 | 0 | 29 | 30 | 9 | 30 | 5 | 0 | 0 | 69 | 16 | 41 |
| FC(F)(F)c1ccc(-c2nn3ncccc3c2-c2ccnc(Nc3cccc(C(F)(F)F)c3)n2)cc1 [GW828205] | 0 | 0 | 0 | 0 | 0 | 0 | 16 | 0 | 0 | 3 | 12 | 0 | 0 | 6 | 0 | 0 | 0 | 3 | 0 | 0 |
| C[C@H]1CC[C@@H](C(=O)Nc2ccccc2)CN1c1cc(-c2ccc3c(N)n[nH]c3c2)nc(N)n1 [GSK2283293] | 0 | 0 | 6 | 0 | 18 | 0 | 6 | 0 | 12 | 0 | 18 | 8 | 0 | 21 | 0 | 9 | 0 | 23 | 0 | 9 |
| COC(=O)c1cccc(NC(=O)NCCNc2ccnc(Nc3ccc(F)cc3)n2)c1 [GSK1379883] | 22 | 0 | 2 | 0 | 5 | 17 | 23 | 0 | 22 | 4 | 30 | 0 | 0 | 0 | 0 | 0 | 0 | 11 | 0 | 25 |
| O=C(Nc1n[nH]c2nc(-c3ccco3)c(Br)cc12)c1ccc(CN2CCCC2)cc1.O=C(O)[C@H](O)[C@@H](O)C(=O)O [SB-742352] | 33 | 47 | 0 | 0 | 0 | 12 | 10 | 8 | 0 | 0 | 5 | 0 | 3 | 0 | 0 | 0 | 13 | 0 | 11 | 0 |
| O=C(NCCCN1CCCC1=O)c1cnc(NCc2cc(Cl)ccc2Cl)nc1NC1CCNCC1 | 0 | 0 | 0 | 0 | 0 | 0 | 15 | 0 | 0 | 0 | 100 | 5 | 0 | 0 | 39 | 8 | 0 | 17 | 26 | 0 |
| Fc1cccc(COc2ccc(Nc3ncnc4sc(-c5ccc[nH]5)cc34)cc2Cl)c1 [GW707818] | 34 | 31 | 0 | 16 | 21 | 8 | 10 | 0 | 99.9 | 20 | 25 | 8 | 0 | 0 | 0 | 5 | 0 | 5 | 0 | 27 |

From publication PMC5540273 (PLoS ONE, 2017)
